# Measurements from ChEMBL document CHEMBL1961873, “Compounds: GSK PKIS; Assays: Nanosyn kinase panel” (2012).
# Key:
# [1] = molecular target: CDK3/Cyclin E (Homo sapiens) (UniProt P24864+Q00526); conditions: at 1 µM;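 further: each figure is a mean percent inhibition of the CDK3/cyclin E complex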
# [2] = molecular target: Cyclin-dependent kinase 4 (Homo sapiens) (UniProt P11802); conditions: at 0.1 µM
# [3] = molecular target: Cyclin-dependent kinase 4 (Homo sapiens) (UniProt P11802); conditions: at 1 µM
# [4] = molecular target: Cyclin-dependent kinase 5 (Homo sapiens) (UniProt Q00535); conditions: at 0.1 µM
# [5] = molecular target: Cyclin-dependent kinase 5 (Homo sapiens) (UniProt Q00535); conditions: at 1 µM
# [6] = molecular target: Cyclin-dependent kinase 6 (Homo sapiens) (UniProt Q00534); conditions: at 0.1 µM
# [7] = molecular target: Cyclin-dependent kinase 6 (Homo sapiens) (UniProt Q00534); conditions: at 1 µM
# [8] = molecular target: Dual specificity protein kinase CLK2 (Homo sapiens) (UniProt P49760); conditions: at 0.1 µM
# [9] = molecular target: Dual specificity protein kinase CLK2 (Homo sapiens) (UniProt P49760); conditions: at 1 µM
# [10] = molecular target: Dual specificity protein kinase CLK3 (Homo sapiens) (UniProt P49761); conditions: at 0.1 µM
# [11] = molecular target: Dual specificity protein kinase CLK3 (Homo sapiens) (UniProt P49761); conditions: at 1 µM
# [12] = molecular target: Dual specificity tyrosine-phosphorylation-regulated kinase 1A (Homo sapiens) (UniProt Q13627); conditions: at 0.1 µM
# [13] = molecular target: Dual specificity tyrosine-phosphorylation-regulated kinase 1A (Homo sapiens) (UniProt Q13627); conditions: at 1 µM
# [14] = molecular target: Dual specificity tyrosine-phosphorylation-regulated kinase 1B (Homo sapiens) (UniProt Q9Y463); conditions: at 0.1 µM
# [15] = molecular target: Dual specificity tyrosine-phosphorylation-regulated kinase 1B (Homo sapiens) (UniProt Q9Y463); conditions: at 1 µM
# [16] = molecular target: T1, Dual specificity tyrosine-phosphorylation-regulated kinase 2 (Homo sapiens) (UniProt Q92630); conditions: at 0.1 µM
# T1 sequence (whole entry): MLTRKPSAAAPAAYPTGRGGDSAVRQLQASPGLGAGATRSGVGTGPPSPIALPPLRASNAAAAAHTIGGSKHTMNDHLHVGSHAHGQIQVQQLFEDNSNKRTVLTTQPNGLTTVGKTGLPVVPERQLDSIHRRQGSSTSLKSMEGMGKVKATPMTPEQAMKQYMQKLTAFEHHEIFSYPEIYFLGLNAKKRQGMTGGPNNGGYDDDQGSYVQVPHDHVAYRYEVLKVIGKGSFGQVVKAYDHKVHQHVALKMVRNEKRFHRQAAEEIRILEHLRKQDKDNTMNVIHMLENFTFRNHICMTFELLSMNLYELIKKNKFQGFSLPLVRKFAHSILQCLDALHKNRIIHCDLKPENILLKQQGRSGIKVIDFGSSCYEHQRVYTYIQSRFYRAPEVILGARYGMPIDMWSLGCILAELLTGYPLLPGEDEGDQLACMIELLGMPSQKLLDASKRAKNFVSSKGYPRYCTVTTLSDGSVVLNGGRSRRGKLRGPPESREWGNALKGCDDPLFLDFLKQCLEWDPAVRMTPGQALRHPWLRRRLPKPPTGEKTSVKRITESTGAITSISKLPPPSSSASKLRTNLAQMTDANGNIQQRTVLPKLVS
# [17] = molecular target: T1, Dual specificity tyrosine-phosphorylation-regulated kinase 2 (Homo sapiens); conditions: at 1 µM
# [18] = molecular target: Glycogen synthase kinase-3 alpha (Homo sapiens) (UniProt P49840); conditions: at 0.1 µM
# [19] = molecular target: Glycogen synthase kinase-3 alpha (Homo sapiens) (UniProt P49840); conditions: at 1 µM
# [20] = molecular target: Glycogen synthase kinase-3 beta (Homo sapiens) (UniProt P49841); conditions: at 0.1 µM;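 further: values are mean percent inhibition of GSK3B activity, from the GSK Published Kinase Inhibitor Set (PKIS) screening dataset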
# Chain of Glycogen synthase kinase-3 beta (Homo sapiens) (P49841 whole entry, looked up): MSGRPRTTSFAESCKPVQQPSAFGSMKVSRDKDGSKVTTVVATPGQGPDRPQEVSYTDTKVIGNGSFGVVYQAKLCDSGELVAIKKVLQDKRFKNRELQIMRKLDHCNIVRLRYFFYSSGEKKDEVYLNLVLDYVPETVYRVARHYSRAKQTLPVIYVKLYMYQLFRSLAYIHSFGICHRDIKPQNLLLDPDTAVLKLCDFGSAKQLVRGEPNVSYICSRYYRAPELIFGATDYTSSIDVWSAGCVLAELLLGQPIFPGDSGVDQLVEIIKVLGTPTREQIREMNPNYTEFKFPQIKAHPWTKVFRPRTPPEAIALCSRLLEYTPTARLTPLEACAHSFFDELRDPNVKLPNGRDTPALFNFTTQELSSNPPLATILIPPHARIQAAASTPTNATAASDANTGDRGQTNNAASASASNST
# Chain of CDK3/Cyclin E (Homo sapiens) (P24864 whole entry, looked up): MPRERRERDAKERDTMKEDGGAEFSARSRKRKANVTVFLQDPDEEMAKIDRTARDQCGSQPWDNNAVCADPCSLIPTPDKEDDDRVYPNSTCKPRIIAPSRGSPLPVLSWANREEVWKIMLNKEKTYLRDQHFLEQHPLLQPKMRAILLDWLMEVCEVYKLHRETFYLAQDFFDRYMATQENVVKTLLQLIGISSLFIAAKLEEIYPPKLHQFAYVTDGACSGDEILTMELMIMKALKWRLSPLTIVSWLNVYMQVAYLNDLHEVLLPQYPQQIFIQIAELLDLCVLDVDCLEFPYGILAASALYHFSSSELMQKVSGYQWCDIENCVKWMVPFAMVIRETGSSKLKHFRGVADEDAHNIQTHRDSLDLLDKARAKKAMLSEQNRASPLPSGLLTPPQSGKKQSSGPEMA
# Chain of CDK3/Cyclin E (Homo sapiens) (Q00526 whole entry, looked up): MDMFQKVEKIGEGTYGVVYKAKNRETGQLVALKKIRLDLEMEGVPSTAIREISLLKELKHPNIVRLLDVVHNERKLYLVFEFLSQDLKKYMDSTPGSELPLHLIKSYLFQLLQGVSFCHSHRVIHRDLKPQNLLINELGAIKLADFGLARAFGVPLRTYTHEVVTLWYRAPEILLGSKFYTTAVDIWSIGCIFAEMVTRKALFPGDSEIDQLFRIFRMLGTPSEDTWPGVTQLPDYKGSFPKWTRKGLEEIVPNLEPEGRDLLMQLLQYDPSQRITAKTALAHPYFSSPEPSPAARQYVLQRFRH
# Chain of Glycogen synthase kinase-3 alpha (Homo sapiens) (P49840 2-483 limits assumed): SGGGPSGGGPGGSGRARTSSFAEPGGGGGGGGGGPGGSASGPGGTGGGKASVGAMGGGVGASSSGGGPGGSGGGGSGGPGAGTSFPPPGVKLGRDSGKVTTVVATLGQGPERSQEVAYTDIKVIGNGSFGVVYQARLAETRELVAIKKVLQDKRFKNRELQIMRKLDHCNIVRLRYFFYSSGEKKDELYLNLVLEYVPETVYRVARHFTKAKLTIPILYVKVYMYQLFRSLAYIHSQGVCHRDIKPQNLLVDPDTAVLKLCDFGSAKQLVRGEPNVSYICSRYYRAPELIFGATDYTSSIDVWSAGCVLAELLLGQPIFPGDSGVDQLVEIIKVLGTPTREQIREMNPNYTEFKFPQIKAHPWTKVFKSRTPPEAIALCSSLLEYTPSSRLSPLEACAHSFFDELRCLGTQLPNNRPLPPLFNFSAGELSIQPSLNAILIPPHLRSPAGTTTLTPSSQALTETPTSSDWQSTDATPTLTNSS
# Chain of Dual specificity protein kinase CLK2 (Homo sapiens) (P49760 whole entry, looked up): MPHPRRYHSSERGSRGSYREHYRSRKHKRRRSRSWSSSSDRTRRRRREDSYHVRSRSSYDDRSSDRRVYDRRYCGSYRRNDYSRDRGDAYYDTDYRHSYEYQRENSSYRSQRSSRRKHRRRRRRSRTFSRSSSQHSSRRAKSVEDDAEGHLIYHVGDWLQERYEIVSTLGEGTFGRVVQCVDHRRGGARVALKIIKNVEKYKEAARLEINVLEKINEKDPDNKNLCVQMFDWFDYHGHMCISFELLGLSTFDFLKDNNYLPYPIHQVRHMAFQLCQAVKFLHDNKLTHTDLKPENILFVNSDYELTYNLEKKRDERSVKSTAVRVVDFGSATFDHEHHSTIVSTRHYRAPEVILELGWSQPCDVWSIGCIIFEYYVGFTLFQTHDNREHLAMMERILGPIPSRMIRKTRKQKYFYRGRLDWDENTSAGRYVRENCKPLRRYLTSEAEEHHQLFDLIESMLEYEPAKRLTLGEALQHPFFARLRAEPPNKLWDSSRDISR
# Chain of Dual specificity protein kinase CLK3 (Homo sapiens) (P49761 whole entry, looked up): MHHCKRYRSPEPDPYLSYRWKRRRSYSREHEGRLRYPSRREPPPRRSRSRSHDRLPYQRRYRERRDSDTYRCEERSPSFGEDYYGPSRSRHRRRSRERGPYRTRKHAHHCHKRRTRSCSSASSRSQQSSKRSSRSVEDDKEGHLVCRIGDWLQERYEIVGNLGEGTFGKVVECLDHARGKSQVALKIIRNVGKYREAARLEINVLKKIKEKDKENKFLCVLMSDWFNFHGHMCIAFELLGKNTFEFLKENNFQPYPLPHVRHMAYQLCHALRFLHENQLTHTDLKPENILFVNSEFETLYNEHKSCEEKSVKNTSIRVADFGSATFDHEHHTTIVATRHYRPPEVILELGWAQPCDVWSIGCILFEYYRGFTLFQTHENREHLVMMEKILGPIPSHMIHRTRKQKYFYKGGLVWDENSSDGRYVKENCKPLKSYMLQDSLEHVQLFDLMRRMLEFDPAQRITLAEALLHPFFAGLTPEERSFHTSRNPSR
# Chain of Cyclin-dependent kinase 4 (Homo sapiens) (P11802 whole entry): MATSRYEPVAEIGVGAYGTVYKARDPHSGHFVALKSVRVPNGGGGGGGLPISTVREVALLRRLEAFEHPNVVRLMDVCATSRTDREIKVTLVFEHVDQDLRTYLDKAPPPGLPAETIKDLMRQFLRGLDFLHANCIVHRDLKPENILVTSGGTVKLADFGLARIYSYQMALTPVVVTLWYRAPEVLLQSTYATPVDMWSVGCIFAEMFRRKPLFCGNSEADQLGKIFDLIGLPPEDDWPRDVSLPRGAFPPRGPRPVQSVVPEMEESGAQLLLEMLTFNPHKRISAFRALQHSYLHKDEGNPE
# Chain of Cyclin-dependent kinase 6 (Homo sapiens) (Q00534 whole entry): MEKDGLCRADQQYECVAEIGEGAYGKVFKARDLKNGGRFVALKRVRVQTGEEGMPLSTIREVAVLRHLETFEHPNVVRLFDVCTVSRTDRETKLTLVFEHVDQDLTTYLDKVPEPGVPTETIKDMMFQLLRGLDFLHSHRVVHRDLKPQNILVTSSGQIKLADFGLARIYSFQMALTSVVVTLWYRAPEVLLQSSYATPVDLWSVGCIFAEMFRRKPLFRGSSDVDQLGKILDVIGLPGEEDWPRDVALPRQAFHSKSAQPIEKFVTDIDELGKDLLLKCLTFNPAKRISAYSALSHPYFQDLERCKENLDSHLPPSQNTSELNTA
# Chain of Dual specificity tyrosine-phosphorylation-regulated kinase 1B (Homo sapiens) (Q9Y463 whole entry, looked up): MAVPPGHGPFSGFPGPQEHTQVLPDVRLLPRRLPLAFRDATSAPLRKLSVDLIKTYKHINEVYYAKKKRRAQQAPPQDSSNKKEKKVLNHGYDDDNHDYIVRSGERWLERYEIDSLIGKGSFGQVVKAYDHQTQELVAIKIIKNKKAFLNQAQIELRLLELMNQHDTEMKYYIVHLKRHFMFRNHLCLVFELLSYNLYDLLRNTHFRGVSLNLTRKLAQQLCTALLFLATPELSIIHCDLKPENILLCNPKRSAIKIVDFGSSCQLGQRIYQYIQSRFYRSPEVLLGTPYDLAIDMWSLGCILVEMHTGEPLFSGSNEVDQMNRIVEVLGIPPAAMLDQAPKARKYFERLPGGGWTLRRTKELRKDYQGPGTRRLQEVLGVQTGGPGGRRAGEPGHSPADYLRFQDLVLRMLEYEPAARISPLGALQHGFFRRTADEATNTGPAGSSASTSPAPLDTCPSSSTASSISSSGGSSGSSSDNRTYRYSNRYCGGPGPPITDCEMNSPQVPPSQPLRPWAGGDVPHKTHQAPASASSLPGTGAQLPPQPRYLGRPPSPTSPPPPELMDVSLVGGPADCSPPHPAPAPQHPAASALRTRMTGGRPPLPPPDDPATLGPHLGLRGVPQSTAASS
# Chain of Cyclin-dependent kinase 5 (Homo sapiens) (Q00535 whole entry, looked up): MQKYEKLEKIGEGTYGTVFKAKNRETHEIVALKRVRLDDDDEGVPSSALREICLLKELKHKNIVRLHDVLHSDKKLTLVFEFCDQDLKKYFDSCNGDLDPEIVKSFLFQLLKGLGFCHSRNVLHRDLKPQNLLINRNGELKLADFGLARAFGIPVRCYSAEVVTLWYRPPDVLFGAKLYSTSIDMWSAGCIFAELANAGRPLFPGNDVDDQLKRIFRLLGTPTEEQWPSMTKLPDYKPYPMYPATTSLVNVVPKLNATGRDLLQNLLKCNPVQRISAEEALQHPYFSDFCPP
Structure (SMILES),inhibition [1],inhibition [2],inhibition [3],inhibition [4],inhibition [5],inhibition [6],inhibition [7],inhibition [8],inhibition [9],inhibition [10],inhibition [11],inhibition [12],inhibition [13],inhibition [14],inhibition [15],inhibition [16],inhibition [17],inhibition [18],inhibition [19],inhibition [20]
NS(=O)(=O)c1ccc(Nc2cc(-c3ccc(O)c(F)c3)n[nH]2)cc1,60.1%,3.31%,23.6%,20.1%,68.7%,21.6%,70.9%,1.17%,3.95%,-0.37%,2.65%,1.28%,4.89%,2.64%,5.44%,-2.19%,3.75%,1.79%,23.5%,4.44%
NC(=O)Cc1ccccc1Oc1nccc(-c2c(-c3ccc(F)cc3)ncn2C2CCNCC2)n1,-1.4%,0.31%,0.75%,0.66%,0.67%,-4.52%,0.67%,1.69%,2.11%,1.44%,1.79%,4.01%,5.44%,2.79%,3.43%,2.28%,3.74%,1.87%,3.05%,-0.25%
Cc1nnc(-c2ccc(C)c(-c3ccc(C(=O)NCc4ccc(Cl)cc4)cc3)c2)o1,-2.98%,-0.53%,0.24%,-2.39%,-4.02%,-7.02%,-4.88%,-0.33%,0.92%,-1.37%,-1.79%,0.32%,0.5%,-2.54%,-4.08%,2.1%,3.03%,0.36%,9.75%,-0.31%
O=C(Nc1ccc(Oc2ccc3[nH]c(NC(=O)c4ccccc4)nc3c2)cc1)Nc1cc(C(F)(F)F)ccc1F,-1.42%,3.17%,4.9%,0.47%,3.03%,2.76%,4.46%,0.71%,1.05%,1.59%,3.71%,1.94%,4.75%,0.86%,3.47%,2.36%,3.65%,3.49%,8.16%,3.19%
NC(=O)c1ccc(Oc2nccc(-c3c(-c4ccc(F)cc4)ncn3C3CCNCC3)n2)cc1,1.23%,3.18%,3.14%,1.5%,1.61%,-4.69%,-0.8%,1.44%,6.51%,2.43%,1.67%,3.41%,5.23%,0.33%,-0.41%,4.43%,9.4%,2.18%,3.39%,2.57%
COc1cc2ncn(-c3cc(OCCc4ccccc4)c(C(N)=O)s3)c2cc1OC,0.51%,1.86%,1.87%,0.7%,1.45%,-3.45%,2.54%,1.3%,2.64%,0.57%,3.27%,3.14%,3.09%,1.95%,1.81%,-0.08%,4.14%,0.82%,3.18%,0.44%
